The structures appear in SMILES notation. Results filed as inconclusive are left out. Where a call stands in place of a potency, no number is given. Calls of active or inactive are those of the source. Calls follow the shape of the dose curve; as a rule, active = well fitted activation curve with a large enough effect; inconclusive = small, poorly fitted or top-dose-only effect; inactive = flat fitted curve, though single readings scatter.

From PubChem BioAssay (NCATS) come the findings set out here.
Potency is read from the fitted curve at half-maximal effect.

The target in the experiment is Cellular tumor antigen p53 (Homo sapiens) (UniProt P04637). The experiment can be described thus: Primary qHTS for small molecule compounds that upregulate eGFP-tagged delta133p53alpha (in C-terminal) cells. (AID 2060324). The settings on record: NCI-H358 delta133p53alpha-eGFP (C-terminal tag), GFP fluorescence imaging, 24 h; series mostly up to 57.5 µM. From the text: Assay Development and Screening Technology
Chain of Cellular tumor antigen p53 (Homo sapiens) (P04637 whole entry, looked up): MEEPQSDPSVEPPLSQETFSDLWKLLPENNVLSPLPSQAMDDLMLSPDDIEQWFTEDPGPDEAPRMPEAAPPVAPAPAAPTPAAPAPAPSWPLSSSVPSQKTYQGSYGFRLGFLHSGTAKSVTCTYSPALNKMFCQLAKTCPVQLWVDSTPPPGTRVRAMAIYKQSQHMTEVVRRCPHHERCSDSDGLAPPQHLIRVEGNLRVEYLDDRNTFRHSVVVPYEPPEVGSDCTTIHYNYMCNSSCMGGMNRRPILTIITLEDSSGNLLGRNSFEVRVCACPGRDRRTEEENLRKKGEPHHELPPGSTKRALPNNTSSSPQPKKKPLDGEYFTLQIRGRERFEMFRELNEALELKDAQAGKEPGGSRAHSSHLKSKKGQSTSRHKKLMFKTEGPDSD
National Center for Advancing Translational Sciences (NCATS),
National Institute of Health (NIH), Rockville, Maryland
Cellular senescence (CS) is one of the hallmarks of aging and age-related diseases. Senescent cells are characterized by an irreversible growth arrest, an increase in senescence-associated beta-galactosidase (SA-beta-gal) activity and p16INK4a expression, an activation of the DNA damage response pathways, and the emergence of a senescence-associated secretory phenotype (SASP).
Delta133p53alpha, a human/primate-specific p53 protein isoform, delays or inhibits the induction of CS and SASP in various types of human cells, including progeria-derived fibroblasts, primary normal astrocytes, and CD8+ T lymphocytes. Induction of delta133p53alpha with small molecule compounds may provide therapeutic opportunities for inhibition of senescence/SASP-associated pathologies in progeria syndromes, astrocyte-mediated neuroprotection in neurodegenerative diseases, and possibly prevention and treatment of a wider range of senescence- and aging-associated diseases.
Here we report the development and validation of a cell-based quantitative high throughput screening (qHTS) assay in 1,536-well format. This qHTS assay uses the NCI-H358 cell line with doxycycline-inducible expression of enhanced green fluorescent protein (eGFP)-tagged delta133p53alpha, which allows efficient and highly quantitative measurement of the protein levels.
PROTOCOL TABLE (as described by Inglese J, Shamu CE and Guy RK. 2007)
SEQUENCE No. (e.g., 1, 2, 3, etc.); […] (e.g., Cells, Incubation, Reagent, etc.); VALUE; DESCRIPTION.
1; Cells; 4uL; 800 doxycycline treated cells / well in doxycycline-free media, 1536-well black, clear-bottom low base Aurora microplates.
2; Compounds; 23 nL; Kalypsis pin tool (Wako) equipped with 1536-well pin heads, 5-azacytidine positive control.
3; Incubation; 24 hr; 37C, 5% CO2; 95% relative humidity.
4; Aspiration; 1x; BioTek EL406 washer dispenser (Agilent).
5; Fixing; 3.5% paraformaldehyde, BioTek EL406 washer dispenser (Agilent).
6; Washing; 1x PBS; BioTek EL406 washer dispenser (Agilent).
7; Nuclei staining; 1:1000 dilution of Hoechst 33342 (Thermofisher), BioTek EL406 washer dispenser (Agilent).
8; Incubation; 20 min; in the dark at room temperature.
9; Washing; 2x, 1x PBS (ThermoFisher), BioTek EL406 washer dispenser (Agilent).
10; Reagent; 10 uL; 1x PBS per well, sealed with clear adhesive tape.
11; Detection; Fluorescence, Acumen eX3 laser scanning cytometer (STP Labtech), GFP filters […].
NOTES (numbers refer to sequence numbers above).
1. NCI-H358 cells expressing eGFP-tagged delta133p53alpha were grown in T75 culture flasks and treated with doxycycline for 24h, at 10 ng/ml for eGFP-D133p53a cells (N-terminal cell) and 100 ng/ml for D133p53a-eGFP cells (C-terminal cells). Cells were trypsinized, counted using a Counted 3 Automated Cell Counter (Thermo Fisher), and diluted to a concentration of 200,000 cells/ml. A Multidrop Combi Reagent Dispenser (ThermoFisher) was used to dispense 800 cells/well in […] of doxycycline-free media, into 1536-well black/clear bottom low base plates (AuroraMicroplates).
2. After plating cells, 23 nl of compound library, DMSO vehicle control or positive control (5-azacytidine) were transferred by Pin Tool (Wako). The plate map layout was the same for each plate: (column 1) non-doxycycline treated cells + DMSO vehicle control; (column 2) doxycycline treated cells + DMSO vehicle control baseline; (column 3) doxycycline treated cells + positive control 57.5 uM final concentration 5-azacytidine; (column 4) doxycycline treated cells + serial dilution of 5-azacytidine, 16-point 1:2 titration spanning 1.8 nM to […] final concentration; (columns 5-48) doxycycline treated cells + titration of library compounds.
3. Cells were incubated at 37 °C, 5 % CO2, 95% RH with breathable metal lid for 24h.
4-10. […] […]
A general note: qHTS replaces the single test concentration by a dilution series.
Consider `C=Cc1c(C)c2cc3[nH]c(cc4nc(cc5nc(cc1[nH]2)C(C)=C5CCC(=O)O)C(CCC(=O)O)=C4C)c(C)c3C=C`, for which the Potency result is “inactive”.

On to `C=C1C[C@@]23CC[C@H]4[C@@](C)(CCC[C@@]4(C)C(=O)OC4OC(CO)C(O)C(O)C4O)[C@@H]2CC[C@]1(OC1OC(CO)C(O)C(O)C1OC1OC(CO)C(O)C(O)C1O)C3` (stereo not given in full), for which the Potency entry was “inactive”.

For the molecule `Cc1ccc(C(=O)Nc2ccc(S(=O)(=O)O)c3cc(S(=O)(=O)O)cc(S(=O)(=O)O)c23)cc1NC(=O)c1cccc(NC(=O)Nc2cccc(C(=O)Nc3cc(C(=O)Nc4ccc(S(=O)(=O)O)c5cc(S(=O)(=O)O)cc(S(=O)(=O)O)c45)ccc3C)c2)c1`, the Potency entry is “inactive”.

As to `C[C@H](Cc1ccc(O)c(O)c1)[C@@H](C)Cc1ccc(O)c(O)c1`, the Potency result is “inactive”.

Take `N[C@@H](CCCC(=O)O)C(=O)O`: the Potency result is “inactive”.

Turning to `CC(=O)NC[C@H]1CN(c2ccc(N3CCOCC3)c(F)c2)C(=O)O1`, the Potency result was “inactive”.

Take `N=c1c[n+](N2CCOCC2)[n-]o1`: the Potency result was “inactive”.

For `CC(C)(C)c1onc(OCP(=O)(O)O)c1CC(N)C(=O)O` (stereo not given), the Potency result is “inactive”.

For the molecule `O=C(O)c1cc([N+](=O)[O-])ccc1NCCCc1ccccc1`, the Potency entry is “inactive”.

Consider `NCCc1ccc(O)c(O)c1`, for which the Potency entry was “inactive”.

As to `CCCCNc1ccc(C(=O)OCCN(C)C)cc1`, the Potency result was “inactive”.

For `Cc1cccc(C)c1OCC(N)C(C)C` (stereo not given), the Potency entry is “inactive”.

`CN1CCC2(CCN3CCc4c(oc5ccccc45)C3C2)N(C)C1=O` (stereo not given): the Potency entry was “inactive”.

`COC(=O)C1=C(C)NC(C)=C(C(=O)OC)C1c1ccccc1[N+](=O)[O-]`: the Potency result was “inactive”.

Consider `O=C(O)CC[C@@H](C(=O)O)N1C(=O)c2ccccc2C1=O`, for which the Potency entry is “inactive”.

Consider `C[n+]1cc2c3c(ccc2c2ccc4cc5c(cc4c21)OCO5)OCO3`, for which the Potency is 7.57 µM (active).

Regarding `C[C@@H](NCCc1ccc(O)cc1)[C@@H](O)c1ccc(O)cc1`, the Potency entry was “inactive”.

Take `C[C@H](O)C(=O)C1=Nc2c(nc(N)[nH]c2=O)NC1`: the Potency result was “inactive”.

In the case of `Cc1nc2sccn2c(=O)c1CCN1CCC(=C(c2ccc(F)cc2)c2ccc(F)cc2)CC1`, the Potency result was “inactive”.

Take `Oc1cc2c(cc1O)CN(C(=S)NCCc1ccc(Cl)cc1)CCC2`: the Potency entry is “inactive”.

`CCNC(=O)[C@H]1O[C@@H](n2cnc3c(N)nc(NCCc4ccc(CCC(=O)O)cc4)nc32)[C@H](O)C1O` (stereo not given in full): the Potency entry was “inactive”.

For `COc1cc(C(O)C(=O)O)ccc1O` (stereo not given), the Potency result is “inactive”.

Take `CN(C)CCCN1c2ccccc2Sc2ccccc21`: the Potency result was “inactive”.

With `COc1ccc(-c2cc(=O)c3c(O)c(OC)c(OC)cc3o2)cc1O`, the Potency entry was “inactive”.

Consider `CCN1/C(=C/C(C)=O)Sc2ccc(OC)cc21`, for which the Potency entry was “inactive”.

In the case of `CN1C(=O)CC[C@H]1c1cccnc1`, the Potency result is “inactive”.

Take `NCCCNCCSP(=O)(O)O`: the Potency result is “inactive”.

On to `Cc1nc(N=Nc2cc(S(=O)(=O)O)c3cc([N+](=O)[O-])cc(S(=O)(=O)O)c3c2)c(COP(=O)(O)O)c(C=O)c1O`, for which the Potency entry was “inactive”.

As for `CCCn1c(=O)c2[nH]c(-c3ccc(S(=O)(=O)O)cc3)nc2n(CCC)c1=O`, the Potency entry was “inactive”.

Regarding `CCCCCCCCCCCCCCCCCC(=O)OC(CC(=O)O)C[N+](C)(C)C` (stereo not given), the Potency result is “inactive”.

On to `Clc1ccc(C(c2ccc(Cl)cc2)n2cc[n+](CC(OCc3ccc(Cl)cc3Cl)c3ccc(Cl)cc3Cl)c2)cc1` (stereo not given), for which the Potency result is “inactive”.

On to `CCOC(=O)Nc1ccc(NCc2ccc(F)cc2)nc1N`, for which the Potency is 13.5 µM (active).

Consider `COc1ccccc1N1CCN(CCN(C(=O)C2CCCCC2)c2ccccn2)CC1`, for which the Potency entry is “inactive”.

`CCCC1O[C@@H]2C[C@H]3[C@@H]4CCC5=CC(=O)C=C[C@]5(C)[C@H]4[C@@H](O)C[C@]3(C)[C@]2(C(=O)CO)O1` (stereo not given in full): the Potency entry is “inactive”.

In the case of `CC[C@@H](C)[C@H]1O[C@]2(CC[C@H]1C)C[C@@H]1C[C@@H](CC=C(C)[C@@H](O[C@H]3C[C@H](OC)[C@@H](O[C@H]4C[C@H](OC)[C@@H](O)[C@H](C)O4)[C@H](C)O3)[C@@H](C)C=CC=C3CO[C@@H]4[C@H](O)C(C)=C[C@@H](C(=O)O1)[C@]34O)O2`, the Potency result was “inactive”.

As for `CCN(Cc1ccncc1)C(=O)C(CO)c1ccccc1` (stereo not given), the Potency entry was “inactive”.

In the case of `CN1CCN(CCCN2c3ccccc3Sc3ccc(Cl)cc32)CC1`, the Potency entry is “inactive”.

Turning to `CCN(CC)CCCN(c1ccccc1)C1Cc2ccccc2C1`, the Potency result was “inactive”.

Turning to `CCOC(=O)C1=C(O)C(=O)N(Cc2ccccc2)C1`, the Potency result is “inactive”.

Regarding `CN(C)CCC=C1c2ccccc2C=Cc2ccccc21`, the Potency entry is “inactive”.
